From ChEMBL document CHEMBL1961873, “Compounds: GSK PKIS; Assays: Nanosyn kinase panel” (2012)

Legend:
[1] = target: Casein kinase I isoform gamma-2 (Homo sapiens) (UniProt P78368); conditions: at 1 µM
[2] = target: Casein kinase I isoform gamma-3 (Homo sapiens) (UniProt Q9Y6M4); conditions: at 0.1 µM
[3] = target: Casein kinase I isoform gamma-3 (Homo sapiens) (UniProt Q9Y6M4); conditions: at 1 µM
[4] = target: Cyclin-dependent kinase 1 (Homo sapiens) (UniProt P06493); conditions: at 0.1 µM
[5] = target: Cyclin-dependent kinase 1 (Homo sapiens) (UniProt P06493); conditions: at 1 µM
[6] = target: Cyclin-dependent kinase 2 (Homo sapiens) (UniProt P24941); conditions: at 0.1 µM
[7] = target: Cyclin-dependent kinase 2 (Homo sapiens) (UniProt P24941); conditions: at 1 µM
[8] = target: Cyclin-dependent kinase 2 (Homo sapiens) (UniProt P24941); conditions: at 0.1 µM; remark: listed apart in the source
[9] = target: Cyclin-dependent kinase 2 (Homo sapiens) (UniProt P24941); conditions: at 1 µM; remark: listed apart in the source
[10] = target: T1, CDK3/Cyclin E (Homo sapiens) (UniProt P24864+Q00526); conditions: at 0.1 µM
T1 sequence (P24864 whole entry, looked up): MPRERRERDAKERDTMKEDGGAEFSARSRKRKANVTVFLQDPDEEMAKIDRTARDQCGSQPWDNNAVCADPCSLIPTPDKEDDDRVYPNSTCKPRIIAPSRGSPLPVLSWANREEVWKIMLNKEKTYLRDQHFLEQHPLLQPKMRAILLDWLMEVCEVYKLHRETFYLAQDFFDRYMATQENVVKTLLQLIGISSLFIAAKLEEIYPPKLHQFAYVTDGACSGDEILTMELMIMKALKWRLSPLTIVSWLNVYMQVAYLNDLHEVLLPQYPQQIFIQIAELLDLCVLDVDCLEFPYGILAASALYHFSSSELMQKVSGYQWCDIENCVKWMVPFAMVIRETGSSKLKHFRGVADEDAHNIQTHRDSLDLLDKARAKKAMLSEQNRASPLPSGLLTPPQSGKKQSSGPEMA
T1 sequence (Q00526 whole entry, looked up): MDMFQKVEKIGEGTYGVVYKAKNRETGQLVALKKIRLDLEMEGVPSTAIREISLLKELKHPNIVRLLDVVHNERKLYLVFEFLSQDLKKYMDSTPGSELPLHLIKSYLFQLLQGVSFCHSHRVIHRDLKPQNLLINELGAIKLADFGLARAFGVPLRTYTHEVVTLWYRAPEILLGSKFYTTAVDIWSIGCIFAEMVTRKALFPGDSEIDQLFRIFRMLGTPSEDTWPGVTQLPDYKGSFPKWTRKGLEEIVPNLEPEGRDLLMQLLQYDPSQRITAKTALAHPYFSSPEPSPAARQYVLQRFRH

[11] = target: T1, CDK3/Cyclin E (Homo sapiens); conditions: at 1 µM
[12] = target: Cyclin-dependent kinase 4 (Homo sapiens) (UniProt P11802); conditions: at 0.1 µM
Chain of Cyclin-dependent kinase 4 (Homo sapiens) (P11802 whole entry): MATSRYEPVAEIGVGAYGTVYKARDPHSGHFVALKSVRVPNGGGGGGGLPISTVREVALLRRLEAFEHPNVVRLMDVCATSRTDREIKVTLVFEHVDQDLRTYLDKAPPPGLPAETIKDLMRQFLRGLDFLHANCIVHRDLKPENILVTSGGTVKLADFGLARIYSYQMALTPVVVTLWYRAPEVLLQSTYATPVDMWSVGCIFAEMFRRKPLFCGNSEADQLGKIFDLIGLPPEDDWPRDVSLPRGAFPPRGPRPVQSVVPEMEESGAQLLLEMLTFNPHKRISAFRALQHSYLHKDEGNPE

[13] = target: Cyclin-dependent kinase 4 (Homo sapiens) (UniProt P11802); conditions: at 1 µM
[14] = target: Cyclin-dependent kinase 5 (Homo sapiens) (UniProt Q00535); conditions: at 0.1 µM
Chain of Cyclin-dependent kinase 5 (Homo sapiens) (Q00535 whole entry, looked up): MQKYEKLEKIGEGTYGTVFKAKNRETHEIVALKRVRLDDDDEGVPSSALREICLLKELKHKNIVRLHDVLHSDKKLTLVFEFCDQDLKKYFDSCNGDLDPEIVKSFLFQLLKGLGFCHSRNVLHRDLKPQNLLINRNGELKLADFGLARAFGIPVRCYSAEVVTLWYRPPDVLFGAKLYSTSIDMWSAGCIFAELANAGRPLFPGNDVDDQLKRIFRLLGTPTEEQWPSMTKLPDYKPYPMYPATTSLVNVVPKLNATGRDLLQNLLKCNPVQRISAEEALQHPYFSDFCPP

[15] = target: Cyclin-dependent kinase 5 (Homo sapiens) (UniProt Q00535); conditions: at 1 µM
[16] = target: Cyclin-dependent kinase 6 (Homo sapiens) (UniProt Q00534); conditions: at 0.1 µM
Chain of Cyclin-dependent kinase 6 (Homo sapiens) (Q00534 whole entry): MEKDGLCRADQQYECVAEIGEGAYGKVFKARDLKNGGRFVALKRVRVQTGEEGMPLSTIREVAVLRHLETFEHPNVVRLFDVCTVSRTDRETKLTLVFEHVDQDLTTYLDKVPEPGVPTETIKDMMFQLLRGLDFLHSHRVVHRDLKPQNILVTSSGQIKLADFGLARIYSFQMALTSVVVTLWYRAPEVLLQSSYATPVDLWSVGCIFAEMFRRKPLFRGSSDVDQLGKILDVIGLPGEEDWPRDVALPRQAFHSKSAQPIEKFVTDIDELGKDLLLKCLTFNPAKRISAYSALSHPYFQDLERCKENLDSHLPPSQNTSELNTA

[17] = target: Cyclin-dependent kinase 6 (Homo sapiens) (UniProt Q00534); conditions: at 1 µM
[18] = target: Dual specificity protein kinase CLK2 (Homo sapiens) (UniProt P49760); conditions: at 0.1 µM
Chain of Dual specificity protein kinase CLK2 (Homo sapiens) (P49760 whole entry, looked up): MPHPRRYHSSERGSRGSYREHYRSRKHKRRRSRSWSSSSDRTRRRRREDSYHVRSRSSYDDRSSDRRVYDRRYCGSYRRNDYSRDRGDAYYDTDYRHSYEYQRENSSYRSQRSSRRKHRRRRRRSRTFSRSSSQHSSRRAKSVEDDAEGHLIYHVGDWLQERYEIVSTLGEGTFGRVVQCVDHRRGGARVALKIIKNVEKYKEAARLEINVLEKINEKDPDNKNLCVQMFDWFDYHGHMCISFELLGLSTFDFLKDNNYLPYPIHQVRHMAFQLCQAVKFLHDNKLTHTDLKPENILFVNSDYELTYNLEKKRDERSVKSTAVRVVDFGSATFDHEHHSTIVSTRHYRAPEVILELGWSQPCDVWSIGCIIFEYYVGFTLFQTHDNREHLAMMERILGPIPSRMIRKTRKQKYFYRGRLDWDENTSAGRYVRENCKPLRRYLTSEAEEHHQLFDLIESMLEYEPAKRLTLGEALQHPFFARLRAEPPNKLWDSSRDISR

[19] = target: Dual specificity protein kinase CLK2 (Homo sapiens) (UniProt P49760); conditions: at 1 µM
[20] = target: Dual specificity protein kinase CLK3 (Homo sapiens) (UniProt P49761); conditions: at 0.1 µM
Chain of Dual specificity protein kinase CLK3 (Homo sapiens) (P49761 whole entry, looked up): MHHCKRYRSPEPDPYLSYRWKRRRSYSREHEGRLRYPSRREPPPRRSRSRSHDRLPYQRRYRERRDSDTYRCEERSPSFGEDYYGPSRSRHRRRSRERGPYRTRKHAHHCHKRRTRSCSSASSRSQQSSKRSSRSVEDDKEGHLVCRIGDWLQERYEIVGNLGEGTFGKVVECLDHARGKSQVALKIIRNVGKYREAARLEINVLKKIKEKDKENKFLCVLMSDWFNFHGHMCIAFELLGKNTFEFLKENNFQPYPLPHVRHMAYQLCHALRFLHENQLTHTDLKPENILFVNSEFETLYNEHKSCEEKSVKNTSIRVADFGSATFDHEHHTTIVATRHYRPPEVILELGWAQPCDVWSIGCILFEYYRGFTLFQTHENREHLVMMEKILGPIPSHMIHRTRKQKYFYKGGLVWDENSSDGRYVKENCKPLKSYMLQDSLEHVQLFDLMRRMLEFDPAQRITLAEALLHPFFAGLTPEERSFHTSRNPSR

Chain of Casein kinase I isoform gamma-2 (Homo sapiens) (P78368 whole entry, looked up, canonical isoform): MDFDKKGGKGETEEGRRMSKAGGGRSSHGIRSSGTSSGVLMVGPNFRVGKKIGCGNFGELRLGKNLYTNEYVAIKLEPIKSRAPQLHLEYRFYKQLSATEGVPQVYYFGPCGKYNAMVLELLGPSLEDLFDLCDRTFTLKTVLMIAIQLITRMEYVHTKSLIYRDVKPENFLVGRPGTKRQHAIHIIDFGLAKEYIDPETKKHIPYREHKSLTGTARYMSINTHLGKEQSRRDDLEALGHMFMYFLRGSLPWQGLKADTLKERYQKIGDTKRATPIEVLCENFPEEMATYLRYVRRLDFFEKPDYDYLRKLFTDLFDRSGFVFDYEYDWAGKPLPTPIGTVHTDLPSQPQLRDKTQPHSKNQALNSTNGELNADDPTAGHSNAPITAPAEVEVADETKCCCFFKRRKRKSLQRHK
Chain of Casein kinase I isoform gamma-3 (Homo sapiens) (Q9Y6M4 whole entry, looked up, canonical isoform): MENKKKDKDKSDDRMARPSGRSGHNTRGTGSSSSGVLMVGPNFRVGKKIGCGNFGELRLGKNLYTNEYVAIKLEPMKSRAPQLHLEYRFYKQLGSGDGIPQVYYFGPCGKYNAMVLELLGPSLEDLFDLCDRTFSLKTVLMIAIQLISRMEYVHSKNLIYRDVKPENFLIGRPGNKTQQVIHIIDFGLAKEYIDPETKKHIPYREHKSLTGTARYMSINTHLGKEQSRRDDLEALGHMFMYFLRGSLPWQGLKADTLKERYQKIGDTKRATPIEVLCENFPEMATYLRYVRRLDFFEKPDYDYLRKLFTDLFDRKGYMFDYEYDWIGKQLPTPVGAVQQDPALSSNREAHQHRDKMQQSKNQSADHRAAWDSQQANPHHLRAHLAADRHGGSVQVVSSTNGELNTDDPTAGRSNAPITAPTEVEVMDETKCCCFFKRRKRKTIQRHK
Chain of Cyclin-dependent kinase 1 (Homo sapiens) (P06493 whole entry, looked up): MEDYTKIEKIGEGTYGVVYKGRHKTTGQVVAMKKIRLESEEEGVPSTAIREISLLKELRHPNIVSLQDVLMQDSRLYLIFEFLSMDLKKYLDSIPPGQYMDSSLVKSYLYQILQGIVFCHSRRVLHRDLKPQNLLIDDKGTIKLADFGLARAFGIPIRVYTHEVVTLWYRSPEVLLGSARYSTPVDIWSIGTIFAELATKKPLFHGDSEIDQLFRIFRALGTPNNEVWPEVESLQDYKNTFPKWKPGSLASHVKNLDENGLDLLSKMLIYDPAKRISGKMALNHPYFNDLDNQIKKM

SMILES	inhibition [1]	inhibition [2]	inhibition [3]	inhibition [4]	inhibition [5]	inhibition [6]	inhibition [7]	inhibition [8]	inhibition [9]	inhibition [10]	inhibition [11]	inhibition [12]	inhibition [13]	inhibition [14]	inhibition [15]	inhibition [16]	inhibition [17]	inhibition [18]	inhibition [19]	inhibition [20]
COc1cc2ncn(-c3cc(OCc4cccs4)c(C(N)=O)s3)c2cc1OC	-1.86%	-0.97%	-0.06%	-2.79%	-0.17%	-2.8%	6.63%	-0.55%	4.77%	1.28%	2.15%	-2.57%	-2.26%	-2.83%	-2.03%	-5.45%	-6.37%	2.46%	6.46%	-1.61%
C[C@@H](Oc1cc(-n2cnc3ccc(OC4CCN(C)CC4)cc32)sc1C(N)=O)c1ccccc1Cl	-0.19%	-1.77%	-4.38%	-1.71%	-2.15%	-1.38%	-0.94%	-0.63%	2.09%	-3.54%	0.13%	-0.83%	-0.3%	-2.91%	-2.26%	-5.27%	-2.7%	3.05%	6.53%	-2.76%
COc1ccc(C2=C(N3CCc4ccccc43)C(=O)NC2=O)cc1	4.63%	1.81%	3.33%	1.56%	3.2%	3.48%	3.47%	4.49%	6.31%	3.69%	-1.35%	3.95%	4.61%	1.51%	3.83%	4.88%	7.18%	0.19%	7.06%	2.88%
CN(c1ccc(NC(=O)Nc2c(Cl)cccc2Cl)cc1)c1ccnc(Nc2cccc(CS(C)(=O)=O)c2)n1	0.63%	1.67%	-1.25%	0.58%	3.72%	3.62%	12.2%	-0.54%	2.62%	0.7%	-0.7%	-0.86%	-0.25%	0.43%	1.99%	3.57%	-0.75%	3.63%	5.49%	-0.2%
NCc1ccc(-n2c(-c3nonc3N)nc3cnccc32)cc1	7.87%	2.05%	10.7%	3.12%	10.5%	5.13%	30.4%	10.1%	31.4%	6.87%	6.36%	5.03%	10.2%	4.76%	11.9%	-0.37%	5.55%	6.2%	28.7%	2.13%
Cc1nnc(-c2ccc(C)c(-c3ccc(C(=O)NCc4ccc(Cl)cc4)cc3)c2)o1	1.06%	-1.5%	-0.65%	-3.13%	-1.46%	-1.4%	-2.99%	0.91%	0.03%	4.6%	-2.98%	-0.53%	0.24%	-2.39%	-4.02%	-7.02%	-4.88%	-0.33%	0.92%	-1.37%
NC(=O)c1cc(-c2ccc(F)cc2)cc(-c2ccncc2)c1N	6.08%	4.13%	2.66%	0.65%	0.73%	2.41%	-6.47%	2.49%	2.14%	4.68%	-2.25%	4.11%	2.25%	-0.26%	-1.83%	0.37%	-0.58%	0.69%	1.24%	1.01%
N#Cc1ccc(Oc2nccc(-c3c(-c4ccc(F)cc4)ncn3C3CCNCC3)n2)cc1	5.15%	1.83%	5.34%	0.28%	1.02%	0.77%	1.99%	1.81%	2.89%	-1.88%	-2.53%	0.98%	3.8%	0.41%	1.15%	1.26%	-1.15%	1%	-0.9%	0.28%
COc1cc2ncn(-c3cc(OCc4ccccc4C(F)(F)F)c(C(C)=O)s3)c2cc1OC	3.62%	2.1%	2.97%	0.91%	2.22%	0.94%	2.63%	2.2%	3.96%	-1.43%	-2.36%	1.74%	2.66%	0.4%	1.96%	-0.64%	-0.67%	0.9%	-0.63%	0.94%
CCN(CC)Cc1ccc(Nc2nccc(-c3cnn4ncccc34)n2)cc1	13.7%	0.62%	10.6%	36.3%	68.1%	39.5%	82.5%	40.4%	70.1%	28.6%	78.8%	53.8%	69.8%	32.1%	66.8%	25.9%	62.1%	50.1%	91.7%	-2.57%
NS(=O)(=O)c1ccc(Nc2cc(-c3ccc(O)c(F)c3)n[nH]2)cc1	2.15%	-3.13%	4.18%	10.9%	51.7%	53.3%	78.9%	59.9%	86.9%	9.52%	60.1%	3.31%	23.6%	20.1%	68.7%	21.6%	70.9%	1.17%	3.95%	-0.37%
Fc1ccc(-c2c(-c3ccncc3)nc3n2CCS3)cc1	-0.73%	-3.04%	-1.19%	-4.51%	-4.05%	-1.82%	-3.21%	-1.42%	0.06%	2.29%	-3.24%	-2.5%	-1.15%	-3.5%	-3.63%	-6.1%	-2.27%	0.14%	0.05%	-2.3%
Cc1ccc(C(=O)NC2CCC2)cc1-c1ccc(C(=O)NCC2CC2)cc1	2.95%	2.2%	2.4%	0.42%	1.39%	2.38%	0.45%	2.25%	3.3%	2.79%	-2.09%	2.48%	3.14%	0.96%	1.18%	-2.65%	1.04%	0.82%	1.37%	1.37%
CN(C)CCCNc1nccc(-c2c(-c3ccc(F)cc3)nn3cc(C(F)(F)F)ccc23)n1	-1.02%	-3.53%	-1.67%	-1.9%	1.74%	-2.76%	3.18%	-2.39%	1.3%	0.59%	1.62%	-2.82%	1.54%	-1.32%	1.69%	-1.2%	-0.54%	1.26%	-0.07%	-2.82%
Fc1ccc(-c2ncn(C3CCNCC3)c2-c2ccnc(Oc3ccc(Oc4ccccc4)cc3)n2)cc1	14.6%	7.8%	26.3%	1.88%	2.92%	3.49%	4.28%	2.95%	4.3%	-3.73%	-1.29%	4.1%	3.52%	0.97%	1.86%	-6.79%	-6.24%	2.06%	4.62%	0.9%
NC(=O)Cc1ccccc1Oc1nccc(-c2c(-c3ccc(F)cc3)ncn2C2CCNCC2)n1	10.5%	3.98%	8.65%	-0.31%	-0.43%	1.15%	2%	1.82%	2.1%	2.95%	-1.4%	0.31%	0.75%	0.66%	0.67%	-4.52%	0.67%	1.69%	2.11%	1.44%
COc1cc(N2CCN(C(C)C)CC2)ccc1Nc1nc(Nc2ccc(F)cc2C(=O)NC[C@@H](O)CO)c2cc[nH]c2n1	15.6%	2.74%	31.8%	-2.84%	-2.45%	-1.75%	4.45%	0.16%	0.53%	3.35%	-3.1%	-2.67%	-0.98%	-3.1%	-4.32%	-8.05%	-5.78%	29.4%	82.9%	-0.73%
CN(C)CCOc1ccc(-c2cc(-c3ccc4c(c3)CCC4=NO)c(-c3ccncc3)o2)cc1	-0.77%	-0.76%	-0.08%	0.53%	1.85%	-0.07%	0.53%	-0.38%	0.33%	-2.82%	-0.71%	-0.67%	1.69%	0.66%	0.57%	-3.52%	-0.6%	0.73%	-1.28%	-0.3%
COc1cccc(-n2cnc3c(N/N=C/c4ccncc4)ncnc32)c1	-5.36%	-3.39%	-3.3%	-3.5%	0.55%	-3.99%	8.02%	-3.22%	-2.32%	-0.66%	0.9%	-6.94%	-4.27%	-3.69%	-0.49%	-0.76%	-8.82%	3.04%	5.72%	-3.93%
